Data published in PubChem BioAssay (NCATS).
Records with an inconclusive call do not appear. Entries that show only a call come without a potency. The source made the active and inactive calls. Unless noted, calls come from the whole dose curve; as a rule, active = well fitted curve in the direction sought with a large enough effect; inconclusive = small, poorly fitted or top-dose-only effect, or another doubt; inactive = no such curve, though single readings can be large; an effect the other way counts as inactive or inconclusive.

Experiments:
[1] = qHTS Assay for Lipid Storage Modulators (AID 1519; calls by dose curve); conditions: Drosophila S3 cells, BODIPY lipid droplet/cell ratio, laser cytometry, cells loaded with oleic acid
Procedure, shortened: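 Cells seeded at 5,000 per well were treated with compounds over a concentration series and loaded with oleic acid (400 uM, as added). Lipid droplet fluorescence (488 nm excitation, 500-530 nm channel) was read by laser-scanning cytometry and normalized to 20 uM Triacsin C.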

[2] = target: DNA repair nuclease/redox regulator APEX1 (Homo sapiens) (UniProt P27695); assay: qHTS Validation Assay for Inhibitors of the Human Apurinic/apyrimidinic Endonuclease 1 (APE1) (AID 1705;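 note: TAMRA fluorescence gain over two minutes as APE1 cuts a quenched THF abasic duplex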)
Procedure, shortened: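 qHTS, 1536-well. APE1 + cpd 15 min RT → 50 nM TAMRA/BHQ-2 THF-abasic dsDNA substrate → kinetic fluorescence, 3 reads/60 s; delta(read3−read1) = reaction progress. No-enzyme buffer = negative control.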

[3] = Counterscreen for APE1 Inhibitors: Fluorescent Dye Displacement Validation Assay (AID 1707)
Procedure, shortened: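 Endpoint fluorescence read at 480 nm excitation / 540 nm emission; DNA-binding compounds lower signal by displacing 250 nM Thiazole Orange from 50 nM dsDNA containing a tetrahydrofuran abasic site, Tris-HCl pH7.5 buffer with NaCl and MgCl2.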

[4] = target: Endonuclease 4 (Escherichia coli (strain K12)) (UniProt P0A6C1); assay: Counterscreen for APE1 Inhibitors: qHTS Validation Assay for Inhibitors of Endonuclease IV (AID 1708)
Procedure, shortened: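 Incision of a double-stranded 50 nM TAMRA/BHQ-2 abasic substrate was followed kinetically (525/598 nm, reads every 60 s) after 15 min enzyme–compound preincubation with 2 nM EndoIV in pH 7.5 Tris buffer with MgCl2, DTT and Tween-20; concentration-response format.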

[5] = qHTS for differential inhibitors of proliferation of Plasmodium falciparum line 7G8 (AID 1815);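 note: potency is the fitted concentration of half-maximal effect; parasite growth measured after three days of incubation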
[6] = qHTS for differential inhibitors of proliferation of Plasmodium falciparum line GB4 (AID 1816); conditions: Potency: Plasmodium falciparum GB4 proliferation inhibition;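 note: potency is the fitted concentration of half-maximal effect; parasite growth measured after 72 h incubation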
[7] = qHTS for differential inhibitors of proliferation of Plasmodium falciparum line 3D7 (AID 1876); note: potency is the fitted concentration of half-maximal effect
[8] = qHTS for differential inhibitors of proliferation of Plasmodium falciparum line Dd2 (AID 1882); conditions: Potency: Plasmodium falciparum Dd2 proliferation inhibition; note: potency is the fitted concentration of half-maximal effect; nearly all actives have a fitted effect of over 65% in size
Procedure, shortened: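 SYBR Green DNA fluorescence (ex 485, em 535 nm) after overnight lysis quantifies parasite growth; compound exposure lasted 72 h at 37 C on infected red cells at 2.5% hematocrit, 0.3% parasitemia (final). Artemisinin 0.29 uM and vehicle wells define normalization.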

[9] = qHTS for differential inhibitors of proliferation of Plasmodium falciparum line W2 (AID 1883); conditions: Potency: Plasmodium falciparum W2 proliferation inhibition;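 note: potency is the fitted concentration of half-maximal effect; parasites grown with compound for 72 h before lysis and staining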
[10] = target: ATP-dependent DNA helicase Q1 (Homo sapiens) (UniProt P46063); assay: qHTS Validation Assay for Inhibitors of RecQ-Like Dna Helicase 1 (RECQ1) (AID 2353)
Procedure, shortened: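 RECQ1T1 50 nM; forked duplex (20 bp + 30-nt ss tails) 200 nM, ATP 2 mM final; pH 8.0, 2 mM MgCl2, 2.5 ug/ml poly(dI-dC); 15 min compound preincubation; discontinuous kinetic read over 2 h at RT.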

[11] = target: RecQ-like DNA helicase BLM (Homo sapiens) (UniProt P54132); assay: qHTS Validation Assay for Inhibitors of Bloom's syndrome helicase (BLM) (AID 2364)
Procedure, shortened: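 Forked 20-bp duplex substrate (200 nM, TAMRA/BHQ-2) plus 2 mM ATP added after 15 min compound preincubation with 50 nM enzyme, pH 8.0, poly(dI-dC) 2.5 ug/ml. Strand separation followed by fluorescence (525/598 nm) over 2 h, normalized to enzyme-free and DMSO controls.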

[12] = Quantitative high throughput screen for delayed death inhibitors of the malarial parasite plastid, 96 hour incubation (AID 488745);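 note: luciferase-expressing P. falciparum in erythrocytes at 2% hematocrit and 0.1% parasitemia; nearly all actives have a fitted effect of over 70% in size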
Procedure, shortened: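 Readout is firefly luciferase luminescence from an integrated reporter in P. falciparum; lower signal marks inhibited growth. Cultures at 2% hematocrit and 0.1% parasitemia were treated with compound across two generations (96 h, 37 C, 5% CO2).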

[13] = target: Thyrotropin receptor (Homo sapiens) (UniProt P16473); assay: qHTS Assay for Antagonists of the Thyroid Stimulating Hormone Receptor (AID 488980)
Procedure, shortened: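 Readout is cAMP by HTRF competition between cellular cAMP and cAMP-d2 for a cryptate-labelled antibody. Antagonism was assessed in TSHR-transfected HEK293 cells stimulated with 4 nM TSH (EC80, final) in the presence of RO 20-1724.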

[14] = target: Thyrotropin-releasing hormone receptor (Homo sapiens) (UniProt P34981); assay: qHTS for Small Molecule Agonists and Allosteric Enhancers of Human TRH Receptor: Validation Screen for Agonists (AID 493127;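 active = calcium activation more than 3 SD above the typical response in the agonist read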;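 note: intracellular calcium rise by fluo-8 fluorescence before TRH EC20 addition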); conditions: TRH receptor agonist cell assay; at 2 µM; stronger effect = higher value
Procedure, shortened: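 Compounds are added by online pintool to dye-loaded TRHR cells while fluorescence is recorded every second. A rise in calcium signal during the agonist read marks activation; a later 10 nM TRH addition (EC20) serves the separate enhancer mode.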

[15] = target: Galactokinase (Homo sapiens) (UniProt P51570); assay: qHTS Validation Assay for Inhibitors of Human Galactokinase (GALK) (AID 493189)
Procedure, shortened: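 5 nM GALK / 100 uM galactose / 35 uM ATP, 20 mM HEPES pH8.0, 5 mM MgCl2, 60 mM NaCl, 1 mM DTT, 0.01% BSA (final). RT 1 h; Kinase-Glo Plus luminescence.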

[16] = Validation screen for small molecules that induce DNA re-replication in SW480 colon adenocarcinoma cells (AID 504364)
Procedure, shortened: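 Image-based qHTS: compounds were incubated with SW480 cells for 48 hr, nuclei stained with Hoechst, and per-nucleus fluorescence intensity scanned to flag cells with excess DNA content.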

[17] = target: Voltage-gated inwardly rectifying potassium channel KCNH2 (Homo sapiens) (UniProt Q12809); assay: qHTS Assay for Small Molecule Inhibitors of the Human hERG Channel Activity (AID 588834);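 note: potency is the fitted concentration of half-maximal effect; lower thallium flux fluorescence means stronger hERG block; nearly all actives have a fitted effect of over 50% in size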
Procedure, shortened: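 Step 1: BacMam hERG transduction of U2OS, 4 hrs RT. Step 2: overnight 37 °C, plate 2000 cells/well, 4 hr. Step 3: FluxOR load, compound 10 min, stimulate, read fluorescence.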

[18] = system: Zika virus NS2B-NS3 protease; assay: Primary screen GU AMC qHTS for Zika virus inhibitors (AID 1347154); note: nearly all actives have a fitted effect of over 70% in size
Procedure, shortened: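 Fluorogenic AMC-substrate cleavage by noncovalent NS2B-NS3 protease complex (25 nM, pH 8.0 Tris buffer with Tween 20) followed for 15 minutes at room temperature (~20% conversion). Percent inhibition from ex340/em450 signal change, fitted by 4-parameter Hill equation.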

[19] = qHTS to identify inhibitors of the type 1 interferon - major histocompatibility complex class I in skeletal muscle: primary screen against the NCATS Mechanism Interrogation Plate v5.0 (MIPE) Libary (AID 1347411); note: nearly all actives have a fitted effect of over 65% in size
Procedure, shortened: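 Seed engineered human myoblasts (HLA-B HiBit) in medium without dexamethasone containing 4 ng/ml IFN-beta; after 1 hr add compound titrations (top 46 uM final). Incubate 24 hrs at 37 C, lyse 10 min with HiBiT reagent, read luminescence.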

[20] = target: Cytochrome P450 2D6 (Homo sapiens) (UniProt P10635); assay: Cytochrome P450 family 2 subfamily D member 6 (CYP2D6) small molecule antagonists: luciferase biochemical (cell-free) qHTS assay (AID 1645840; active = well fitted curve in the direction sought with a large enough effect in the repeat runs; an effect the other way counts as inactive or inconclusive; note: potency is the fitted concentration of half-maximal effect; nearly all actives have a fitted effect of over 55% in size)
Procedure, shortened: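 P450-Glo CYP2D6 system: proluciferin substrate converted by enzyme to luciferin, read by luminescence proportional to activity. Enzyme-substrate mix with compound 10 min at room temperature, then NADPH regeneration 1 h before detection reagent.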

[21] = Primary qHTS for inhibitors of nuclear receptor binding SET domain protein 2 (NSD2) in an isogenic RCH-ACV NSD2 p.E1099K mutant (9B) (AID 1645876); note: potency is the fitted concentration of half-maximal effect; nearly all actives have a fitted effect of over 70% in size
[22] = Primary qHTS for inhibitors of nuclear receptor binding SET domain protein 2 (NSD2) in an RCH-ACV wild type WT cells (2C) (AID 1645877); note: potency is the fitted concentration of half-maximal effect; nearly all actives have a fitted effect of over 70% in size
[23] = NCATS anti-infectives library activity on HEK293 viability as a counter-qHTS vs the C. elegans viability qHTS (AID 1745854);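 note: HEK293 cells exposed to compounds for 24 hr before the viability read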
Procedure, shortened: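 Counter-screen for cytotoxicity: HEK293, 24 hr, 37C, compounds up to 41.7 uM final (a dilution series, 1:5). Readout CellTiter-Glo luminescence, 10 min RT. Digitonin control, 83.3 uM final.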

[24] = NCATS anti-infectives library activity on the primary C. elegans qHTS viability assay (AID 1745855; calls by dose curve)
Procedure, shortened: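 GFP read-out by 488 nm laser cytometry at day 0, 3 and 7, gated on object perimeter, area and peak intensity, scored viability of PE254-GFP-FLuc worms exposed to compound in S medium with bacterial capsules at 21 °C.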

[25] = target: Glutathione peroxidase 1 (Homo sapiens) (UniProt P07203); assay: Primary qHTS Assay for Inhibitors of Recombinant Selenoprotein Glutathione Peroxidase 1 (GPX1) (AID 1845191); note: nearly all actives have a fitted effect of over 65% in size
Procedure, shortened: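 NADPH consumption tracked by fluorescence at 340/450 nm between t=0 and t=15 min, room temperature. Final mix: 10 nM GPX1, 100 nM glutathione reductase, 1 mM GSH, 0.5 mM NADPH, 0.5 mM cumene hydroperoxide, 0.01% BSA; 30 min compound–enzyme preincubation.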

[26] = target: Phospholipid hydroperoxide glutathione peroxidase GPX4 (Homo sapiens) (UniProt P36969); assay: Primary qHTS Assay for Inhibitors of Recombinant Selenoprotein Glutathione Peroxidase 4 (GPX4) (AID 1845192); conditions: outcome: dose series up to 50 µM unless noted; note: nearly all actives have a fitted effect of over 65% in size
Procedure, shortened: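 NADPH consumption followed by fluorescence at 340/450 nm, t=0 and after 15 min at room temperature. Reaction started with cumene hydroperoxide (0.5 mM final) after 30 min compound–GPX4 preincubation; final 200 nM GPX4, 100 nM GR, 1 mM GSH, 0.5 mM NADPH.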

Chain of Voltage-gated inwardly rectifying potassium channel KCNH2 (Homo sapiens) (Q12809 whole entry, looked up): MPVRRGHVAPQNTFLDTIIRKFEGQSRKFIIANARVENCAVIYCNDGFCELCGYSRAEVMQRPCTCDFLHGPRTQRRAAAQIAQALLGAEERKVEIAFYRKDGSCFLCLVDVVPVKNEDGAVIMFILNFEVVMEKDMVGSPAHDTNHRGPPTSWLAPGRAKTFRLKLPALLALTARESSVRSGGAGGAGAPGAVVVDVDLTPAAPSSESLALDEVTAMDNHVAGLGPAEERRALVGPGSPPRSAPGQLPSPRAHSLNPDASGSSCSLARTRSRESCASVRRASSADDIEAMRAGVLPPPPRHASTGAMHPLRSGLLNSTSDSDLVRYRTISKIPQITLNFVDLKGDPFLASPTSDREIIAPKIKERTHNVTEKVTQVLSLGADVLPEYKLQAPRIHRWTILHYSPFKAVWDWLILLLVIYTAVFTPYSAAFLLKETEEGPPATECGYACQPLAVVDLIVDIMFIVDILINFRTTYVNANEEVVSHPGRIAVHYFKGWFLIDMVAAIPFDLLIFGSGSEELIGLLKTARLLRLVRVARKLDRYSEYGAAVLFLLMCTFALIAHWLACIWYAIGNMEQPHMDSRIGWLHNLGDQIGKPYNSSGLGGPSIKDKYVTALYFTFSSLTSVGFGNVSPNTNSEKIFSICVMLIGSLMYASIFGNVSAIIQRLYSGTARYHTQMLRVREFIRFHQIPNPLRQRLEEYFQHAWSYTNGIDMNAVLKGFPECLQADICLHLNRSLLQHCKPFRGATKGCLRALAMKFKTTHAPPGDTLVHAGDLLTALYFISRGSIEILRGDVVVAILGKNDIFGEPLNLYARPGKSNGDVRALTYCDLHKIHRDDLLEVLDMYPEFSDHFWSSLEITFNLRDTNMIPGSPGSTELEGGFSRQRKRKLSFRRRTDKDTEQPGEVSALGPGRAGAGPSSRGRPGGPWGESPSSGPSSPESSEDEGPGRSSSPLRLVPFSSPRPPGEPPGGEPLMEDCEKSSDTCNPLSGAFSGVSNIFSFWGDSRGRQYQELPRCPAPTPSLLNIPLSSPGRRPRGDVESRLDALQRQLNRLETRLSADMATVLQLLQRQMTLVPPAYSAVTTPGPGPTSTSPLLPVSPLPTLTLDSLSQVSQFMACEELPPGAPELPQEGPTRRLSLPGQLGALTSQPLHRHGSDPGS
Chain of Cytochrome P450 2D6 (Homo sapiens) (P10635 whole entry, looked up): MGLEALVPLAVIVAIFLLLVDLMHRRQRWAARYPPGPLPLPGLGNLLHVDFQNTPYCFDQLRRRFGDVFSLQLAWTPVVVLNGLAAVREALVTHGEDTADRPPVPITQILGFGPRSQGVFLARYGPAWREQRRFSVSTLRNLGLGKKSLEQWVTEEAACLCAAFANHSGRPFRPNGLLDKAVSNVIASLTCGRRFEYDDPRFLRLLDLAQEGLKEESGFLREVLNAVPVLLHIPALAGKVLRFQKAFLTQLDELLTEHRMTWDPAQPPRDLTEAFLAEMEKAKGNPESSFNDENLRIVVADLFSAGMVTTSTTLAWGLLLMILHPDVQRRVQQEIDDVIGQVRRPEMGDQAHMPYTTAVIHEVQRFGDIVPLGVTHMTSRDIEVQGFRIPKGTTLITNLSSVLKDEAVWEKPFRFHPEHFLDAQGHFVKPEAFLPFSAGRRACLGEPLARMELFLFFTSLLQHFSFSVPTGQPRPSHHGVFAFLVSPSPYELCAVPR
Chain of Thyrotropin receptor (Homo sapiens) (P16473 whole entry, looked up): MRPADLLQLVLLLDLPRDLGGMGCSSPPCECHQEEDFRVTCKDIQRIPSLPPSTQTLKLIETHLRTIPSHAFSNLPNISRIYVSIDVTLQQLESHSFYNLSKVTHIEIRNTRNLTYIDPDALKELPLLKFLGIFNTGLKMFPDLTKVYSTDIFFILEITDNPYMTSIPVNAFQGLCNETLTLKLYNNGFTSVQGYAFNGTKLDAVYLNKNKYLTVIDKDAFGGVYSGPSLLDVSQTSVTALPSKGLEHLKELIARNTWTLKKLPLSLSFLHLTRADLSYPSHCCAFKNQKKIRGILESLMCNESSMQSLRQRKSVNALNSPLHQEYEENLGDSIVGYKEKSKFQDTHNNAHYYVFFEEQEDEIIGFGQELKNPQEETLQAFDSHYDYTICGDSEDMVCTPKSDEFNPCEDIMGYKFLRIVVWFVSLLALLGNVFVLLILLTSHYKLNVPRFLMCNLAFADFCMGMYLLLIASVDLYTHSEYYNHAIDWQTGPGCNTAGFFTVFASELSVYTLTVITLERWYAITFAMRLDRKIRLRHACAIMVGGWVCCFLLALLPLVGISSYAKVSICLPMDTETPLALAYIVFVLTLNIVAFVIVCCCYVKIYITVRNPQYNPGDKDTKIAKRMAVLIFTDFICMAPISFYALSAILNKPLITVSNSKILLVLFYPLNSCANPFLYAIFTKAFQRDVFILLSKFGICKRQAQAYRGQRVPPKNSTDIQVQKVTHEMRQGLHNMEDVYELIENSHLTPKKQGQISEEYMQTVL
Chain of ATP-dependent DNA helicase Q1 (Homo sapiens) (P46063 whole entry, looked up): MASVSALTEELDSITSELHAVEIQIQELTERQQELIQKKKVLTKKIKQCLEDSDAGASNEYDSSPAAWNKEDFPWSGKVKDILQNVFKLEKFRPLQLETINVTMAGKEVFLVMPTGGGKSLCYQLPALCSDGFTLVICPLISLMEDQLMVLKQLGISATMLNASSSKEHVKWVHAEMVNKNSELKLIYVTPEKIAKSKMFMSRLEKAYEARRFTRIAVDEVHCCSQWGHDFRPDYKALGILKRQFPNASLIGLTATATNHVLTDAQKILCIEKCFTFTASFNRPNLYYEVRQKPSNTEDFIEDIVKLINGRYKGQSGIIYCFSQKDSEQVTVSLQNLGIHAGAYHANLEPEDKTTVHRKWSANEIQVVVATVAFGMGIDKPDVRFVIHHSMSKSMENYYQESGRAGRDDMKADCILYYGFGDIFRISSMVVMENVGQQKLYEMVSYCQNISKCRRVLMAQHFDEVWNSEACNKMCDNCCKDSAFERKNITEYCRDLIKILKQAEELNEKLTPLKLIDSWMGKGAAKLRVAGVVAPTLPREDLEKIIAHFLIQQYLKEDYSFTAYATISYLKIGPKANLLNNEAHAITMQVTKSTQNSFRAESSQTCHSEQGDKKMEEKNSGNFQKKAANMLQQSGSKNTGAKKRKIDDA
Chain of Galactokinase (Homo sapiens) (P51570 whole entry, looked up): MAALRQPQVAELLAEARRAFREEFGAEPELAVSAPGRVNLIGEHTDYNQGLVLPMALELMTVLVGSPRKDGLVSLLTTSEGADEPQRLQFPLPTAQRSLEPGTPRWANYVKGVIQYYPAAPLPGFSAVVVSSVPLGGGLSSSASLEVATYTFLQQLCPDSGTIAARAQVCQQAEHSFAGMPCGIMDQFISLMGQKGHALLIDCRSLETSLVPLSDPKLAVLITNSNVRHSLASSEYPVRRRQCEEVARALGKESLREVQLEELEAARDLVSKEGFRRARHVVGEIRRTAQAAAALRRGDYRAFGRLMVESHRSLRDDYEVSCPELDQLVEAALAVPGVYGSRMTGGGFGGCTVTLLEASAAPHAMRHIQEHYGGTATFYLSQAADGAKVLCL
Chain of Glutathione peroxidase 1 (Homo sapiens) (P07203 whole entry, looked up): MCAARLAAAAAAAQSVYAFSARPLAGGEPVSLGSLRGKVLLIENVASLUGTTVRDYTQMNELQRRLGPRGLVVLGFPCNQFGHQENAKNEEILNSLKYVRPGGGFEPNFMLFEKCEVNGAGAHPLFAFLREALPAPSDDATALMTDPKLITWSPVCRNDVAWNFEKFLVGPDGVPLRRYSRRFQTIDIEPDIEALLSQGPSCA
Chain of DNA repair nuclease/redox regulator APEX1 (Homo sapiens) (P27695 whole entry, looked up): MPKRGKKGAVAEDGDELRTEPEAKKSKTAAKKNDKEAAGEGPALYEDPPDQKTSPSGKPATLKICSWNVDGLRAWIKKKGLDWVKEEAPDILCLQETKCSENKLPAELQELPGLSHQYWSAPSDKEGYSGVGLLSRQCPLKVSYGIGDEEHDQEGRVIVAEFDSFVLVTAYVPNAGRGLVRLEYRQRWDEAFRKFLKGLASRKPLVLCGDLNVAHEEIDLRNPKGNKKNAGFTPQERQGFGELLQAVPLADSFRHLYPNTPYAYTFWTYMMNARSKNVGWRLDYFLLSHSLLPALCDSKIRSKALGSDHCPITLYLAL
Chain of Phospholipid hydroperoxide glutathione peroxidase GPX4 (Homo sapiens) (P36969 whole entry, looked up): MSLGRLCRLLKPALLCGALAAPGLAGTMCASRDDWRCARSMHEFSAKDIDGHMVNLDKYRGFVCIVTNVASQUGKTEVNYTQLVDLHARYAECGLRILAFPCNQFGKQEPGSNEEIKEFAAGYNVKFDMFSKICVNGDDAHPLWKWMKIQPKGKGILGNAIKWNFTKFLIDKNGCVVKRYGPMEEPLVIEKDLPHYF
Chain of Thyrotropin-releasing hormone receptor (Homo sapiens) (P34981 whole entry, looked up): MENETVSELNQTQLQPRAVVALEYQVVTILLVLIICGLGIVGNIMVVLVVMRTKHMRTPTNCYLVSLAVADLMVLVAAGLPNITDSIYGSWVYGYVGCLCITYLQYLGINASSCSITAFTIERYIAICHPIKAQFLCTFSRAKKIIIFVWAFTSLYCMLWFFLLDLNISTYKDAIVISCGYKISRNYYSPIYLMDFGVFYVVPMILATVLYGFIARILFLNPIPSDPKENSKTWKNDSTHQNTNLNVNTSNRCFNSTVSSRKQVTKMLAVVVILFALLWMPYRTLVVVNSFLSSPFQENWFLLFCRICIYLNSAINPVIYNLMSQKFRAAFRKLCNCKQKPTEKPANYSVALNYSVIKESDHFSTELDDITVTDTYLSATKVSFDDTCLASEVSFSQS

O=S(=O)(NCCNC/C=C/c1ccc(Br)cc1)c1cccc2cnccc12
activity change, negative = inhibition ([1]; at 57.5 µM (top of the series)): -23.6% (inactive) | max response ([1]; measured here: cell count channel max response): -29.8% | max response ([1]; measured here: lipid channel max response): -49.7% | Potency [2]: inactive | Potency [3]: inactive | Potency [4]: inactive | Potency [5]: 8.91 µM (active) | Potency [6]: 12.6 µM (active) | Potency [7]: 11.2 µM (active) | Potency [8]: 8.91 µM (active) | Potency [9]: 5.01 µM (active) | Potency [10]: inactive | Potency [11]: inactive | Potency [12]: inactive | outcome [13]: inactive | activation [14]: 5.62% (inactive) | outcome [15]: inactive | outcome [16]: inactive | Potency [17]: 2.82 µM (active) | Potency [18]: inactive | Potency [19]: inactive | Potency [20]: 4.77 µM (active) | Potency [21]: 16.6 µM (active) | Potency [22]: 14.8 µM (active) | outcome [23]: inactive | Potency [24]: inactive | Potency [25]: inactive | Potency [26]: inactive
